Screening results deposited in PubChem BioAssay by The Scripps Research Institute Molecular Screening Center.
Hits are enriched below; roughly 0.84% of the tested compounds scored in any of these assays.
PPARg SRC-3 ag: agonists of human PPARgamma SRC-3 coactivator recruitment. biochemical PPARgamma/SRC-3 coactivator recruitment assay. activation, % at 8 µM. AID 731. 200,000 compounds, 0.26% hits; in the data active means activation above about 23%;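 further: 0% = DMSO and 100% = reference agonist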
Target sequence (P37231 whole entry, looked up): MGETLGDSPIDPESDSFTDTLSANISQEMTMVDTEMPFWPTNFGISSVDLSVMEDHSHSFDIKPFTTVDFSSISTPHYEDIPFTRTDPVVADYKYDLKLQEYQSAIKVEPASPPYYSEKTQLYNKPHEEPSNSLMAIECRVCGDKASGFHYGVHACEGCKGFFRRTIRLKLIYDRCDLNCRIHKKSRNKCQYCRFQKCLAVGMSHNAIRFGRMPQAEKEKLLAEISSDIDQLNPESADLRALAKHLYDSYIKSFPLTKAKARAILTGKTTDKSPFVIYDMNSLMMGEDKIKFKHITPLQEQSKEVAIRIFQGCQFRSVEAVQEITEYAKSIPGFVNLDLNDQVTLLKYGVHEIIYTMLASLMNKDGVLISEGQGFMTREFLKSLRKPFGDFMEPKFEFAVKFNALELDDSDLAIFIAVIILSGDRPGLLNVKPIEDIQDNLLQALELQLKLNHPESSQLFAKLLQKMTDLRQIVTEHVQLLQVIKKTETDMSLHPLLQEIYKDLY
SRC1 TRFRET art: TR-FRET artefact, counter-screen to PPARgamma/SRC-1 agonist assay; TR-FRET detection artefact counter-screen, emission ratio; stronger effect = higher value; TR-FRET ratio at 8 µM; 99,000 compounds, 0.34% hits; AID 1051; in the data active means TR-FRET ratio above about 2300
SRC3 TRFRET art: TR-FRET artefact, counter-screen to PPARgamma/SRC-3 agonist assay; 99,000 compounds, 0.39% hits; TR-FRET ratio at 8 µM; PPARgamma/SRC-3 format; stronger effect = higher value
PPARg SRC-1 ag: promotes SRC-1 coactivator recruitment by human PPARgamma. P37231. PPARgamma-SRC-1 coactivator recruitment biochemical assay. activation, % at 8 µM. 200,000 compounds, 0.41% hits. AID 631; in the data active means activation above about 19%;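 further: 0% = DMSO and 100% = reference agonist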
SRC2 TRFRET art: counter-screen for PPARgamma SRC-2 recruitment agonists: TR-FRET artefact | 200,000 compounds, 0.4% hits | TR-FRET ratio at 8 µM | stronger effect = higher value
PPARg SRC2 recr: agonists of SRC-2 recruitment by human PPARgamma; 200,000 compounds, 0.34% hits; P37231; PPARgamma LBD-SRC-2 recruitment, biochemical; activation, % at 8 µM; AID 1032; in the data active means activation above about 22%;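 further: 0% = vehicle and 100% = reference agonist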
* marks the source's active call; other numbers are inactive results; . = not tested or not shown. Unless noted, no stated cut-off is given here; in the data, active means TR-FRET ratio above about 2000; inactive means the rest.

SMILES	PPARg SRC-3 ag	SRC1 TRFRET art	SRC3 TRFRET art	PPARg SRC-1 ag	SRC2 TRFRET art	PPARg SRC2 recr
Fc1ccccc1CSc1nc2ncc(Br)cc2[nH]1	6.7	.	.	3.3	1920	23.7*
Cc1cc([N+](=O)[O-])nn1CCCC(=O)Nc1cccc(Cl)c1Cl	4.5	1901	1439	6.6	1699	13.9
N#Cc1cc2ccccc2nc1SCc1cccnc1	-1.2	1739	1426	0.1	1334	-0.5
C=CCC1Cc2c(Br)cccc2C(CC=C)N1 (stereo unspecified)	1.8	2057	1570	2.6	2035*	5.4
COc1cccc(-c2cc3nc(-c4ccccc4)cc(N4CCC5(CC4)OCCO5)n3n2)c1	8.3	.	.	9.2	2317*	6.8
CCC1CCCCN1C(=O)CSc1nc(N)cc(N)n1 (stereo unspecified)	1.3	1816	1654	0.0	1990*	0.3
Cc1cc2nc(C)n(CCCNC(=O)Nc3cccc4ccccc34)c2cc1C	-10.8	.	.	1.0	1465	-0.9
CCCCc1ccc(C2C(C#N)=C(N)SC(N)=C2C#N)s1	8.4	.	.	21.0*	1742	4.3
O=C(CSc1nc2ccccc2s1)Nc1cc(S(=O)(=O)N2CCOCC2)ccc1Cl	7.0	1864	2069*	6.2	1577	12.0
Cc1ccc2nc(SCC(=O)NCc3ccco3)c(C#N)cc2c1	10.0	.	.	10.5	2312*	16.4
CCOC(=O)c1c(C)[nH]c(C(=O)COC(=O)CNC(=O)C2CCCCC2)c1C	28.8*	.	.	6.9	1519	2.4
Cc1nc(N2CCCCC2C)c2c(C)c(C(=O)Nc3cccc(C(F)(F)F)c3)sc2n1 (stereo unspecified)	4.0	2035	1608	12.7	1633	8.3
Cc1ccc(-n2c(SCC(=O)Nc3cc(S(=O)(=O)N4CCOCC4)ccc3Cl)nc3ccccc3c2=O)cc1	0.5	1829	1429	1.2	1481	-5.6
CN1CCN(CC(=O)Nc2cc(N(C)C)nc3ccccc23)CC1	2.6	1749	1565	6.3	1697	1.8
Cc1cc(=O)oc2cc(OC(=O)CCCCCN3C(=O)c4ccccc4C3=O)ccc12	3.1	1621	1688	3.4	1504	5.2
O=C(Nc1ccccc1)c1sc(N2CCOCC2)nc1-c1ccccc1	7.4	2033	1655	5.7	1762	13.4
Cc1cc(SCC(=O)c2cc3ccccc3o2)nc2ccccc12	1.9	.	.	2.7	2575*	4.3
Cc1ccc(NC(=O)COc2ccc(S(=O)(=O)N3CCOCC3)cc2)cc1	-10.2	.	.	-9.6	1498	-0.3
Cc1ccc(NC(=O)CSc2ncnc3ccccc23)cc1S(=O)(=O)N1CCCCC1	4.8	1842	2119*	4.7	1451	0.8
Cc1cc(C(=O)COc2ccc3ccc(=O)oc3c2)c(C)n1C	-3.0	2097	1702	1.7	1807	8.0
Nc1nccc(-c2cccs2)n1	4.5	2012	1787	-2.4	2014*	4.7
S=C1NCN(C2CCCCC2)CN1Cc1ccccc1	-0.2	1823	1485	10.1	1673	2.7
CCN(CC)c1ccc(/C=C(/C#N)c2nc3ccc(C)cc3[nH]2)c(OC(C)C)c1	7.8	.	.	6.7	1540	0.9
CCOC(=O)c1ccc2c(c1)nc(COc1ccc(OC)cc1)n2CC	7.7	.	.	-4.2	1571	17.8
COc1ccc(C2CC(c3ccccc3)=NN2C(=O)COC(=O)c2ccc(Cl)nc2)cc1 (stereo unspecified)	-0.4	1893	1806	13.2	1555	2.2
SMILES	PPARg SRC-3 ag	SRC1 TRFRET art	SRC3 TRFRET art	PPARg SRC-1 ag	SRC2 TRFRET art	PPARg SRC2 recr
Cc1ccc(NC(=S)N2CCCC(CO)C2)c(C)c1 (stereo unspecified)	2.1	1854	1429	0.1	1705	-5.0
O=C(Cc1cccs1)N1CCN(c2ccc([N+](=O)[O-])cc2)CC1	-0.2	1681	1647	1.9	1545	-0.2
CCCCc1c(C)nc2ccc(Br)cc2c1SCCC#N	13.3	2268	2091*	7.4	2017*	13.7
COc1ccc(CSc2nnc(Cc3sc(-c4ccccc4)nc3-c3ccccc3)o2)cc1	17.3	.	.	7.8	3227*	9.7
O=C1CCCN1CCC1CCN(C(=S)Nc2ccc(F)cc2)CC1	14.6	.	.	-1.0	1700	22.0*
O=C(Cc1nc2ccccc2[nH]c1=O)c1ccccc1	7.9	1925	1680	22.5*	1531	4.7
O=C(Nc1nc(-c2nc3ccccc3s2)cs1)C1COc2ccccc2O1 (stereo unspecified)	9.8	2597*	1956	9.0	1973*	17.4
